FBPA coupling cs – coupling enzyme interference in Giardia aldolase counter-screen; activity change, negative = inhibition, % at 58.2 µM, hits read low; coupling enzyme system counterscreen, AmpLite Red fluorescence; actives 0.67% (n = 290,000); in the data active = activity change below about -30%
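Fluorescence at 525 nm excitation and 598 nm emission measured inhibition of the coupled detection system without aldolase. Compounds (at 57.5 uM final) were preincubated 10 min at room temperature with coupling enzyme reagent before a 20 min substrate/AmpLite Red step.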
Tau ThT inhib – blocks human tau fibril formation measured by thioflavin T. P10636. recombinant tau K18 P301L, heparin-induced fibrillization, ThT fluorescence. Potency, µM (highest dose often 57.4 µM), for the others: at the top dose activity, negative = inhibition, most hits filed as inhibitors. actives 2.1% (n = 270,000). AID 1460; note: potency is the fitted concentration of half-maximal effect; nearly all actives have a fitted effect of over 55% in size
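Heparin-induced fibrillization of the P301L-mutant K18 repeat-domain fragment of human tau was followed by ThT binding in quantitative high-throughput format.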
USP1 inh – blocks the human USP1/UAF1 deubiquitinase complex; O94782; recombinant USP1/UAF1, Ub-Rhodamine cleavage fluorescence; Potency, µM (top dose mostly 57.1 µM), inactives show at the top dose activity change, negative = inhibition, actives largely listed as inhibitors; actives 0.23% (n = 390,000); AID 743255; note: potency is the fitted concentration of half-maximal effect; nearly all actives have a fitted effect of over 60% in size
Target sequence (O94782 whole entry, looked up): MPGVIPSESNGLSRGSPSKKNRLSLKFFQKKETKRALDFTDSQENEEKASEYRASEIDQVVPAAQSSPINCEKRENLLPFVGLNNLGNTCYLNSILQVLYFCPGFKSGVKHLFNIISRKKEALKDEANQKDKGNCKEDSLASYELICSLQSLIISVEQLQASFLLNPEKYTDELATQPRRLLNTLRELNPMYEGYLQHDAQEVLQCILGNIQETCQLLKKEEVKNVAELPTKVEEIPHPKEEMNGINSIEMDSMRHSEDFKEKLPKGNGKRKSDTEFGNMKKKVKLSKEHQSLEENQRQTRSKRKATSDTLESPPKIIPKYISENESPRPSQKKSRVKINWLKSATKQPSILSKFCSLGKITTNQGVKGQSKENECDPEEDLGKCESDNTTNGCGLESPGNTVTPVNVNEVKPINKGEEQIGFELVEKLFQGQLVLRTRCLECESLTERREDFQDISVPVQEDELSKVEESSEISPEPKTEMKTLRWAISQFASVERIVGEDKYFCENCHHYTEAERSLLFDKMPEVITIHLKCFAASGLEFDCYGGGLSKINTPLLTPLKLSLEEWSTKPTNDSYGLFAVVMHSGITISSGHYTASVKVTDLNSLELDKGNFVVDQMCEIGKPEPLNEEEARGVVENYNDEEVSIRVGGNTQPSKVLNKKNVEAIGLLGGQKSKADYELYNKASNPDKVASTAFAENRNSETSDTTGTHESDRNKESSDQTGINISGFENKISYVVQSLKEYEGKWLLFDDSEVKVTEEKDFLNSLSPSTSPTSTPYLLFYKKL
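USP1/UAF1 complex at 1 nM was preincubated with compound for 15 min at room temperature, then Ub-Rho substrate (150nM final) was added. Fluorescence (480/540 nm) was read kinetically, 6 reads every 60 seconds.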
Tau fluor cs – counter-screen for tau fibril formation inhibitors. actives 0.93% (n = 280,000). tau K18 P301L (four-repeat tau fragment) Alexa594 fluorescence, heparin fibrillization. Potency, µM (titrated, usually from 57.7 µM), for inactives: at the top dose activity change, negative = decrease; note: potency is the fitted concentration of half-maximal effect; nearly all actives have a fitted effect of over 55% in size
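Human K18 P301L tau (15 uM unlabeled plus 0.24 uM Alexa 594-labeled, final) in 100 mM sodium acetate pH 7 was mixed with compound and 20 uM heparin and incubated 6 hr at 37 C.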
Tau FP inhib – inhibitors of human tau fibril formation | actives 0.39% (n = 280,000) | Potency, µM (highest dose often 57.7 µM), for inactives: top-dose activity, negative = inhibition, actives largely listed as inhibitors | K18 P301L tau heparin fibrillization, Alexa594 FP, 6 h | P10636; note: potency is the fitted concentration of half-maximal effect; nearly all actives have a fitted effect of over 55% in size
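Quantitative HTS format: compounds meet 15 uM recombinant K18 P301L tau and Alexa 594-tau tracer in 100 mM sodium acetate pH 7; 20 uM heparin triggers fibrillization at 37 C over 6 hr; FP gives the signal.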
* marks the source's active call; other numbers are inactive results; ? = inconclusive; nt = not tested or not shown; [ ] = remark or other dose. Sampled rows, rich in hits. Any-hit rate of the full collection: about 2.3%. Unless noted, calls come from the whole dose curve; as a rule, active = well fitted curve in the direction sought with a large enough effect; inconclusive = small, poorly fitted or top-dose-only effect, or another doubt; inactive = no such curve, though single readings can be large; an effect the other way counts as inactive or inconclusive. % is set by controls: 0 for no effect and ±100 for the full control effect.

SMILES | FBPA coupling cs | Tau ThT inhib | USP1 inh | Tau fluor cs | Tau FP inhib
CO/N=C1/c2cc(OC)ccc2O[C@@H](c2cccc(OC)c2)[C@H]1O | 2 | -10%[11.5 µM] | nt | -3%[11.6 µM] | -3%[11.6 µM]
COc1ccc(C2C(C#N)=C(N)Oc3c2sc2nc(C)cc(C)c32)cc1 (stereo not drawn) | -1 | 25µM* | ? | ? | ?
COc1ccc(NC(=O)c2ccc(Cn3cc(Cl)cn3)cc2)cc1 | -4 | 2% | -7% | 20%[2.34 µM] | 6%
CCOC(=O)c1c(C2COc3ccccc3O2)csc1N (stereo not drawn) | 1 | ? | -11% | 25µM*[quencher] | 9%
CCc1ccc(NC(=O)CCS(=O)(=O)c2ccc3c(c2)oc(=O)n3C)cc1 | nt | -3% | ? | -5% | 1%
CN(c1ccccc1)c1ccc(/C=C(\CCC(=O)O)c2nc3ccccc3s2)cc1[N+](=O)[O-] | 1 | 14µM* | -13% | ? | -21%
Nc1ccc(Br)c2c1C(=O)c1ccccc1C2=O | -4 | 5µM* | -11% | ? | 3%
CCOc1ccc(NC(=O)C(C)Sc2nnc3cc(C)c4ccccc4n23)cc1 (stereo not drawn) | nt | -13% | -6% | -9% | 12%
CCCCN(CC)CCNc1ncnc2onc(-c3ccc(Cl)cc3)c12 | nt | -1% | -21% | -10% | 3%
CC(=O)Nc1ccc(NS(=O)(=O)c2c(C(=O)N3CCC(C)CC3)c(C)n(C)c2C)cc1 | nt | 1% | -22% | -3% | -3%
CCc1ccccc1N1CSC2=C(C#N)C(c3ccccc3F)CC(=O)N2C1 (stereo not drawn) | -19 | 28µM* | -20% | -18% | ?
Cc1ccc(S(=O)(=O)C(CNS(=O)(=O)c2cc(F)ccc2F)c2cccs2)cc1 (stereo not drawn) | nt | -8% | -22% | -21% | 4%
OC[C@@H]1[C@@H](c2ccc(Cl)cc2)C(c2cccc(Cl)c2)=NN1c1ccccc1 | -1 | ? | -26% | 11µM*[quencher] | ?
O=c1cc2c(=O)oc3cc(O)c(O)oc3c2c(O)c1O | -12 | 4.5µM* | -20% | -29% | ?
COc1ccccc1CNC(=O)CSc1ccc(C)cc1 | -30* | 6% | -7% | -6% | 9%
Cn1cc(-c2nc3cnc(N4CCNCC4)nc3n(C)c2=O)c2ccccc21 | -1 | nt | nt | nt | nt
Cc1cccc(N=Cc2cc3c(cc2[N+](=O)[O-])OCO3)c1 | nt | 10µM* | -13% | ? | ?
O=[N+]([O-])c1cc(S(=O)(=O)C(F)(F)F)ccc1Sc1nc2ccccc2s1 | -2 | 16µM* | -6% | 13µM*[quencher] | -13%
COc1ccc(Cn2c(CCC(=O)Nc3ccc(OC)c(Cl)c3)nc3cccnc32)cc1 | nt | ? | -5% | -2% | -6%
O=C(O)CCCn1cc(NC(=O)c2cccc(F)c2)cn1 | 4 | -2% | -16% | -3% | 2%
COc1ccc(C(=O)Oc2ccc[nH]c2=O)cc1 | -5 | -2% | 3% | 1% | 4%
Cc1cc(N=Nc2ccccc2)c(NCC(O)C(O)C(O)CO)cc1C (stereo not drawn) | -5 | 14µM* | -27% | ? | 16%
CCN1CCN(c2cc(C)c3cc(NC(=O)c4cc(OC)cc(OC)c4)ccc3n2)CC1 | 1 | ? | ? | 16µM*[quencher] | 10%
COc1ccc(CN(C)c2ccc(-c3nc(-c4ccc(OC)c(OC)c4)no3)cc2[N+](=O)[O-])cc1 | nt | ? | -18% | ? | -7%
CCN(CCCNC(=O)c1nn(-c2ccc(OC)c(Cl)c2)c(=O)c2c1c1ccccc1n2C)c1cccc(C)c1 | nt | -4% | -3% | -25% | -3%
COc1cc(NC(=O)c2ccco2)c(OC)cc1NC(=O)Nc1cccc(Cl)c1 | 0 | ? | -2% | 13µM*[quencher] | 9%
O=c1c(-c2cc(F)cc(F)c2)nc2cnc(N3CCOCC3)nc2n1C[C@H]1CCCO1 | 3 | nt | nt | nt | nt
CSc1ccc(CNC(=O)CCn2ccc3cc(S(=O)(=O)N4CCC(C)CC4)ccc32)cc1 | nt | 4% | -9% | -22% | -1%

Screening data as filed in PubChem BioAssay.
